The whole screen tested about 320,000 compounds, of which about 2,100 (0.66%) were called active. Inconclusive results (about 53%) are left out. The call rests on the fitted dose curve; in most records, active means well fitted inhibition curve with a large enough effect in the signal ratio, with a control signal flat (not every such curve was filed as active); inconclusive means small, poorly fitted or top-dose-only effect, or effect the other way, or a change in a side signal; inactive means flat fitted curve, though single readings scatter; the % refers to the signal ratio. Shown is part of a subset that was picked to be rich in actives.
Assay: qHTS Assay for Lipid Storage Modulators in Drosophila S3 Cells;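 on cell number change: cells counted by Cell Tracker Red CMTPX staining in the red channel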
Conditions: BODIPY lipid droplet fluorescence, 18-24 h, cells fed with added oleic acid; cell number change: measured here: cell count max response; series mostly up to 46.1 µM
Method in brief: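 Drosophila S3 cells loaded with oleic acid (400 uM, as added) and compounds at several concentrations; lipid droplets imaged by 488-nm laser-scanning cytometry, 500–530 nm intensity and object ratio to cell channel. Percent activity normalized to 20 uM Triacsin C.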
Potency means the concentration at half of the fitted maximal effect.

Row | SMILES | Potency | cell number change [%] | outcome
1 | COc1ccc(C2(c3ccc(OC)cc3)NC(=O)N(CC(=O)N3CCOCC3)C2=O)cc1 | 0.231 µM (active) | 8.58 | 
2 | O=C(CBr)Nc1c2c(nn1-c1ccccc1)CSC2 | inactive | 23.5 | 
3 | COCCCNc1nc(-c2ccc(Cl)cc2)nc2ccccc12 | inactive |  | 
4 | O=C(COC(=O)c1nc(Cl)c(Cl)c(Cl)c1Cl)NCc1ccccc1 | inactive | -8.84 | 
5 | CCc1ccc2[nH]c(=O)c(CN(CCN(CC)CC)C(=O)Nc3ccccc3OC)cc2c1 | inactive | 22.1 | 
6 | O=C(CN1C(=O)NC(Cc2ccccc2)C1=O)Nc1ccccc1 (centres undefined) | inactive |  | 
7 | O=C(Nc1ccc(F)cc1)N1CCCCCC1 | inactive | 7.77 | 
8 | COc1ccc(-c2nc(CCNC(=O)c3ccc(Br)o3)cs2)cc1 | inactive | 29.2 | 
9 | Cn1nc(-c2ccccc2)cc1NC(=O)Nc1ccccc1F | inactive | -4 | 
10 | CN(C(=O)CSc1nnc(-c2ccccc2)n1C)C1CCS(=O)(=O)C1 (centres undefined) | inactive |  | 
11 | C=CCOc1ccc(/C=N/N2C(=O)C(CC(=O)Nc3ccc(F)cc3F)SC2=NC)cc1 (centres undefined) | 18.4 µM (active) | 23 | 
12 | COc1cccc2c1cc1c(=O)n(CC(=O)NC3CCCCC3)nc(C)n12 | inactive | -12.9 | 
13 | Cc1c(Cl)cccc1NC(=O)CCCCCN1C(=O)CCC1=O | inactive |  | 
14 | Cc1cc(C)nc(/N=C(\N)N2CCCCC2)n1 | inactive | -8.98 | 
15 | Cc1ccc2[nH]c(=O)c(CN(CC3CCCO3)C(=O)c3cccs3)cc2c1 (centres undefined) | inactive | 31.3 | 
16 | Cc1ccc(C)c(S(=O)(=O)Nc2ccc(C(=O)NCC(c3ccco3)N3CCCCC3)cc2)c1 (centres undefined) | inactive | 16 | 
17 | Cc1cc(C)n2ncc(C(=O)O)c2n1 | inactive | 12.3 | 
18 | CC[n+]1c(C)n(-c2ccccc2)c2ccc(C(=O)OC)cc21 | inactive | 6.2 | 
19 | Nc1nnnn1CC(=O)OCc1cccc(Br)c1 | 2.06 µM (active) | 4.89 | 
20 | CCCS(=O)(=O)Nc1cccc(-c2cn3c(n2)SCC3)c1 | inactive | -21.2 | 
21 | C=C(c1ccccc1)c1ccc(N(C)C)cc1 | inactive | 1.48 | 
22 | Cc1ccccc1NC(=O)C(C)Sc1nnc(-c2ccncc2)n1CC1CCCO1 (centres undefined) | 2.31 µM (active) | 3.95 | 
23 | Cc1ccc(S(=O)(=O)N2CCC(C(=O)NCCc3ccccc3)CC2)cc1 | 23.1 µM (active) | -12.9 | 
24 | Cc1cccc(C)c1NC(=S)N1CCC(N(C)CC2CCCO2)CC1 (centres undefined) | 20.6 µM (active) | -14.4 | 

Row | SMILES | Potency | cell number change [%] | outcome
25 | COc1ccc(CCNC(=O)C2CCN(C(=O)c3ccc(Br)cc3)CC2)cc1 | 5.8 µM (active) | -9.49 | 
26 | CCOC(=O)C(NC(C)=O)(Nc1cccc(F)c1)C(F)(F)F (centres undefined) | 4.11 µM (active) | -1.43 | 
27 | CN=C1SC(CC(=O)Nc2ccc(F)cc2F)C(=O)N1/N=C(\C)c1cccc(OCC(=O)O)c1 (centres undefined) | inactive | 5.65 | 
28 | Cc1cc(S(=O)(=O)NCc2cccnc2)ccc1-n1cnnn1 | inactive | 2.93 | 
29 | CCc1ccc(C(=O)C(C)OC(=O)Cc2n[nH]c(=O)c3ccccc23)cc1 (centres undefined) | 13 µM (active) | -26.4 | 
30 | Cn1cc(S(=O)(=O)N2CCOCC2)cc1C(=O)Nc1ccc(Cl)cc1 | inactive | 5.48 | 
31 | CCCNC(=O)c1ccc(N2CCC3(CC2)CC(c2ccccc2)=NO3)c(NC(=O)c2ccco2)c1 | 5.17 µM (active) | -21.9 | 
32 | COc1ccc(CCNS(=O)(=O)c2c(C)[nH]c(C)c2C(=O)N2CCCCC2)cc1OC | inactive | -25.1 | 
33 | O=C(c1ccc(N2C(=O)C3CC=C(Cl)CC3C2=O)cc1)N1CCOCC1 (centres undefined) | inactive | 30 | 
34 | O=C(NCCN1C(=O)S/C(=C/c2cccnc2)C1=O)c1cccs1 | 2.31 µM (active) | -5.78 | 
35 | CC(=O)Nc1ccc(NC(=O)Nc2cc(C)cc(C)c2)cc1 | inactive | 7.61 | 
36 | COC(=O)c1cc(-c2ccc(Br)cc2)c2c(=O)n(C)c(=O)n(C)c2n1 | 20.6 µM (active) | -16.2 | 
37 | COCCNC(=O)CN1C(=O)NC2(CCCc3cc(OC)ccc32)C1=O (centres undefined) | inactive |  | 
38 | O=C(CSc1ccc(Cl)cc1)Nc1ncccn1 | inactive | 8.97 | 
39 | O=c1[nH]c2ccccc2nc1Cc1ccc(Cl)cc1 | inactive | 6.67 | 
40 | CCOCCn1c(N2CCCC2)nc2c1c(=O)n(C)c(=O)n2C | inactive | -1.35 | 
41 | COc1cc(C(=O)Nc2ccccc2N2CCOCC2)ccc1OCC(=O)N1CCOCC1 | inactive |  | 
42 | Fc1cccc(NC(=S)NC2CCCCCCC2)c1 | inactive | -22.8 | 
43 | Cc1cc(Br)ccc1SCC(=O)N1CCN(S(=O)(=O)c2ccccc2)CC1 | inactive | 10.8 | 
44 | c1ccc(NC(=NCc2ccco2)c2ccccc2)cc1 | inactive | 0.492 | 
45 | O=c1[nH]c2ccccc2nc1C(F)(F)F | inactive | 17.1 | 
46 | COc1ccc(OC)c(NC(=O)CCN2CCN(Cc3ccccc3)CC2)c1 | inactive | -0.977 | 
47 | c1ccc(-c2cn3nc(-c4ccccc4)c(-c4ccccc4)nc3n2)cc1 | inactive | 19.6 | 
48 | COc1cc(/C=C2/C(=O)N(c3ccc(Br)cc3)N=C2C)cc([N+](=O)[O-])c1O | inactive |  | 

Row | SMILES | Potency | cell number change [%] | outcome
49 | Cc1ccccc1C(=O)N1CCCC(N2CCN(Cc3ccc4c(c3)OCO4)CC2)C1 (centres undefined) | inactive | 0.496 | 
50 | CC(=O)Nc1ccc2nc(NS(=O)(=O)c3ccc(C)cc3)sc2c1 | inactive | 2.04 | 
51 | COc1cccc(CNC(=O)c2cc(C3CC3)nc3c2cnn3C(C)C)c1 | inactive | 5.87 | 
52 | COc1cccc(NC(=O)CSc2nnc(Cn3nnc4ccccc43)n2C)c1 | inactive | 1.13 | 
53 | Cc1ccc(C2(c3noc(CN4C[C@@H](C)O[C@@H](C)C4)n3)CCCC2)cc1 | inactive | -4.24 | 
54 | Cn1nc(-c2ccccc2)c(CO)c1Oc1cccc(C(F)(F)F)c1 | inactive | 9.06 | 
55 | Clc1ccc(CN2CCCCCC2)cc1 | inactive | 7.51 | 
56 | Oc1ccc(Br)cc1-c1cc(-c2ccccc2Cl)[nH]n1 | inactive | -23.2 | 
57 | C=CCOc1ccc2ccccc2c1CNn1cn[nH]c1=S | inactive | 10.6 | 
58 | COc1ccc(CCNC(=O)CSc2ccc(-c3ccccc3)nn2)cc1 | inactive | 2.87 | 
59 | COC(=O)c1ccccc1NC(=O)CSc1nc(O)cc(=O)n1C1CCCC1 | inactive | 6.94 | 
60 | CCCc1cc(=O)oc2c(C)c(OCC(=O)NCCN3CCOCC3)ccc12 | inactive | 19.4 | 
61 | CCCN(CC(=O)Nc1ccccc1C)C(=O)c1ccc(N2CCCCC2)c([N+](=O)[O-])c1 | inactive | -25 | 
62 | O=C(COc1coc(CN2CCN(c3ccccc3)CC2)cc1=O)NCC1CCCO1 (centres undefined) |  |  | inactive [at 0.0737 µM]
63 | Cc1ccc(NC(=O)CSc2nnc(-c3ccc(S(=O)(=O)N4CCOCC4)cc3)n2C)cc1 | inactive |  | 
64 | CCN1CCCC(OC(=O)Nc2ccccc2)C1 (centres undefined) | inactive | -14.2 | 
65 | Cc1cc(Cn2nc(-c3ccccc3)cc2C(=O)NCC2CC2)on1 | inactive | -12.8 | 
66 | Cc1ccc(C(C)C)c(OCC(=O)Nc2ccc3c(c2)nc(CCN2CCCCC2)n3C)c1 | inactive |  | 
67 | CC(C)N(C(=O)CSc1nnc(NC(=O)c2cccs2)s1)C(C)C | inactive | -20.6 | 
68 | O=C(O)c1oc2ccc(Br)cc2c1-n1cccc1 | inactive |  | 
69 | CCOc1ccccc1N1C(=O)c2ccc(C(=O)O)cc2C1=O | 4.61 µM (active) | -1.3 | 
70 | O=C1OCc2cc(-n3cccc3)ccc21 | inactive | -1.52 | 
71 | COc1ccc(C)cc1NC(=O)C1CCN(S(=O)(=O)c2cccc3cccnc23)CC1 | 10.3 µM (active) | -24.8 | 
72 | CCN1C(=O)[C@H]2[C@@H](c3ccc(SC4CCCCC4)cc3)N[C@@](CC(C)C)(C(=O)OC)[C@H]2C1=O | 8.2 µM (active) |  | 

Row | SMILES | Potency | cell number change [%] | outcome
73 | COc1cccc(/C=N/NC(N)=S)c1OS(=O)(=O)c1ccccc1 | inactive | -16.4 | 
74 | COc1ccc(/C=C(\C#N)c2nc3ccc(C)cc3[nH]2)cc1Oc1ccc(C(F)(F)F)cc1[N+](=O)[O-] | 8.2 µM (active) |  | 
75 | Cc1oc(-c2ccoc2)nc1CN(Cc1ccccc1)CC1CC1 | inactive | 1.56 | 
76 | O=[N+]([O-])c1cc([N+](=O)[O-])c2cc3ccccc3nc2c1 | 3.26 µM (active) | -20.7 | 
77 | C=CCN(C(=O)c1ccccc1)C1CCS(=O)(=O)C1 (centres undefined) | inactive | 22.7 | 
78 | CCc1ccc(NC(=O)CN2C(=O)CSC2=O)cc1 | inactive | -0.41 | 
79 | Cc1ccc(-n2nc3c(=O)n(CC(=O)NCCc4ccc(Cl)cc4)nc(C)c3c2C)cc1 | inactive | -10.8 | 
80 | Nc1nc(-c2ccccc2)c(-c2ccc([N+](=O)[O-])cc2)s1 | inactive | 0.729 | 
81 | Nc1ccc(S(=O)(=O)NC2=NCCCCC2)cc1 | inactive | 11.2 | 
82 | Cc1cc(=O)oc2c(C)c(OC(C)C(=O)N3CC[C@@]4(O)CCCC[C@H]4C3)ccc12 (some centres undefined) | 0.731 µM (active) | -0.971 | 
83 | COCC(=O)N1CCC(Oc2ccc(C(=O)NCc3cc(C)n(C)n3)cc2)CC1 | 16.4 µM (active) | -3.12 | 
84 | CCCn1c(-c2cccc(F)c2)nc2c1c(=O)[nH]c(=O)n2Cc1ccccc1 | inactive | 13.3 | 
85 | Cc1ccc(Cn2c(CN3CCOCC3)nc3c2c(=O)n(C)c(=O)n3C)cc1 | inactive | 6.6 | 
86 | CC(C)(C)c1ccc(/C=N/NC(=O)c2ccccn2)cc1 | inactive | 6.33 | 
87 | CCCC(=O)OCC(=O)c1[nH]c(C)c(C(C)=O)c1C | inactive | 5.74 | 
88 | COc1cccc(C(=O)NC23CC4CC(CC(C4)C2)C3)c1 | inactive | 26.5 | 
89 | CCOC(=O)Cc1csc(N/N=C/c2ccc(C(F)(F)F)cc2)n1 | inactive | -3.51 | 
90 | CCCCCCC(=O)Nc1nc(C)c(-c2csc(Nc3ccc(Cl)cc3)n2)s1 | inactive |  | 
91 | O=C(Nc1ccccc1Cl)c1ccccc1 | inactive | 0.403 | 
92 | COc1ccccc1NC(=O)/C(C#N)=C/c1ccncc1 | 1.16 µM (active) | -3.78 | 
93 | CN(CC(=O)Nc1cccc(F)c1)C(=O)c1cc(=O)[nH]c2ccccc12 | inactive | 6.52 | 
94 | COCC1CCN(C(=O)c2ccc(OC)c(OC3CCN(C(C)C)CC3)c2)CC1 | inactive | 13.3 | 

— PubChem BioAssay AID2685 (National Center for Advancing Translational Sciences (NCATS), 2010)
